Data reported in PubChem BioAssay (NCATS).
Results filed as inconclusive are left out. Activity calls are given as the source filed them. Calls come from the whole dose curve; as a rule, active = well fitted cell-killing curve with a large enough effect; inconclusive = small, poorly fitted or top-dose-only effect, or effect the other way; inactive = no such curve, though single readings can be large or run the other way.

assay: Quantitative High-Throughput drug screen in 47 multiple myeloma cell lines against the NCATS MIPE library collection: ARD_JJKsccE7 cell viability assay (AID 1918929); details: ARD myeloma cell line viability, CellTiter-Glo, 48 h; series mostly up to 45.8 µM; viability: at the top concentration
Source text: PI: Beverly A. Mock Ph.D.
Laboratory of Cancer Biology and Genetics,
Center for Cancer Research, National Cancer Institute,
National Institute of Health, Bethesda, Maryland
Drug resistance and disease progression are common in multiple myeloma (MM) patients, underscoring the need for new therapeutic combinations. […] We hypothesized that effective combinations would reduce MYC expression and enhance p16 activity. […] These preclinical data identify potentially useful drug combinations for evaluation in drug-resistant MM and reveal potential mechanisms of combined drug sensitivity.
Described herein is the primary MIPE qHTS used to cherrypick compounds. Validated compounds were then further tested for potential synergistic activiy.
[1] Peat TJ, Gaikwad SM, Dubois W, Gyabaah-Kessie N, Zhang S, Gorjifard S, Phyo Z, Andres M, Hughitt VK, Simpson RM, Miller MA, Girvin AT, Taylor A, Williams D, D'Antonio N, Zhang Y, Rajagopalan A, Flietner E, Wilson K, Zhang X, Shinn P, Klumpp-Thomas C, McKnight C, Itkin Z, Chen L, Kazandijian D, Zhang J, Michalowski AM, Simmons JK, Keats J, Thomas CJ, Mock BA. Drug combinations identified by high-throughput screening promote cell cycle transition and upregulate Smad pathways in myeloma. Cancer Lett. 2023 Aug 1;568:216284. doi: 10.1016/j.canlet.2023.216284. Epub 2023 Jun 24. PMID: 37356470; PMCID: PMC10408729.
SEQUENCE No. (e.g., 1, 2, 3, etc.); […] (e.g., Cells, Incubation, Reagent, etc.); VALUE and DESCRIPTION.
1; Cells; 5 uL; white, solid bottom 1536-well Greiner assay plate.
2; Compounds; 23 nL; Kalypsis pin tool (Wako USA) equipped with a 1536-well pin head to transfer to the assay plates.
3; Incubation; 48 hours; 37C incubation.
4; Reagent;5uL; CellTiter Glo (Promega).
5; Detector; 425V; Luminescence; Viewlux PerkinElmer.
NOTES (numbers refer to Sequence numbers above)
1. The cell-based screening methods employed in this study were like those previously published. Briefly, the corresponding myeloma cell lines were screened in 1,536-well plates with 500 cells, 5-uL per well for inhibition of cell viability (assessed by measuring ATP levels with CellTiterGlo).
2. NCATS MIPE 4.0 library of approved and investigational drugs were added using the Kalypsis pin tool. Wells treated with DMSO only for 100% viability and media only wells for 0% viability were used as controls.
3. The assay plates were covered and incubated for 48 hours in a 37C, 5% CO2 incubator with controlled humidity.
4. After 48 hours, CellTilter-GloTM luminescent substrate mix (Promega) reagent was added to the assay plate and plates we incubated for 5 min at room temperature.
5. Signal was measured as median relative luminescence units on a ViewLux (PerkinElmer) multiplate reader.
[1] Heske CM, Davis MI, Baumgart JT, Wilson K, Gormally MV, Chen L, Zhang X, Ceribelli M, Duveau DY, Guha R, Ferrer M, Arnaldez FI, Ji J, Tran HL, Zhang Y, Mendoza A, Helman LJ, Thomas CJ. Matrix Screen Identifies Synergistic Combination of PARP Inhibitors and Nicotinamide Phosphoribosyltransferase (NAMPT) Inhibitors in Ewing Sarcoma. Clin Cancer Res. 2017 Dec 1;23(23):7301-7311. doi: 10.1158/1078-0432.CCR-17-1121. Epub 2017 Sep 12. PMID: 28899971; PMCID: PMC6636827.
Potency is the fitted concentration of half-maximal effect.

SMILES	Potency	viability
CO[C@@H]1[C@@H](O)[C@H](O)[C@@H](n2c3c(Cl)cccc3c3c4c(c5c6cccc(Cl)c6[nH]c5c32)C(=O)NC4=O)O[C@@H]1CO	5.26 µM (active)	–
COc1ccc2cc([S+]([O-])Cc3ncc(C)c(OC)c3C)nc2c1	–	124% (inactive)
N[C@H]1CN(c2c(F)cc3c(=O)c(C(=O)O)cn(C4C[C@@H]4F)c3c2Cl)CC12CC2 (stereo not given in full)	–	111% (inactive)
COc1ccc2c(c1OC)C(=O)OC2[C@H]1c2c(cc3c(c2OC)OCO3)CCN1C (stereo not given in full)	0.0743 µM (active)	–
CCC(C=C[C@@H]1OC(=O)C=C[C@H]1C)=C[C@H](C)CC=CC(C)=C[C@@H](C)C(=O)[C@@H](C)[C@H](O)[C@@H](C)CC(C)=CC(=O)O	0.0349 µM (active)	–
Cn1cnc2c(F)c(Nc3ccc(Br)cc3F)c(C(=O)NOCCO)cc21	0.0033 µM (active)	–
CCOC(=O)[C@H](CCc1ccccc1)N[C@@H](C)C(=O)N1[C@@H](C(=O)O)C[C@H]2CCC[C@@H]21	9.35 µM (active)	–
Cc1ncc(-c2ccnc(Nc3ccc(S(C)(=O)=O)cc3)n2)n1C(C)C	2.96 µM (active)	–
O=C1NCCc2[nH]c(-c3ccncc3)cc21	4.18 µM (active)	–
CC(=O)O[C@@]12CO[C@H]1C[C@H](O)[C@@]1(C)C(=O)[C@H](O)C3=C(C)[C@@H](OC(=O)C(O)[C@@H](NC(=O)OC(C)(C)C)c4ccccc4)C[C@@](O)([C@@H](OC(=O)c4ccccc4)[C@@H]21)C3(C)C (stereo not given in full)	–	14.1% (inactive)
CC(=O)OC[C@@H]1O[C@@H](n2ccc(=O)[nH]c2=O)[C@H](OC(C)=O)[C@H]1OC(C)=O	–	125% (inactive)
COc1ccc(Nc2nccc(NCCO)n2)cc1	–	91.2% (inactive)
O=c1ccn([C@@H]2O[C@H](CO)[C@H](O)[C@@H]2F)c(=O)[nH]1	–	134% (inactive)
CON=C(C(=O)N[C@@H]1C(=O)N2C(C(=O)O)=C(Cn3ccc(=N)n3CCO)CS[C@H]12)c1csc(N)n1	–	104% (inactive)
Cn1cc(-c2cnn3c(N)c(Br)c([C@H]4CCCNC4)nc23)cn1	1.05 µM (active)	–
N#Cc1ccc(COC[C@H]2O[C@@H](n3c(NCc4ccc(Cl)c(Cl)c4)nc4c(N)ncnc43)[C@@H](O)[C@@H]2O)cc1	5.26 µM (active)	–
O=C1NC(=O)C(=Cc2ccc3nccc(-c4ccncc4)c3c2)S1	0.118 µM (active)	–
CN(C)CCN1C(=O)c2cccc3cc(N)cc(c23)C1=O	29.6 µM (active)	–
Cn1cc(C=CC(=O)c2cccc(F)c2)cc1C=CC(=O)NO	16.6 µM (active)	–
CCOC(=O)N1CCN([N+]([O-])=NOc2ccc([N+](=O)[O-])cc2C#N)CC1	0.833 µM (active)	–

SMILES	Potency	viability
Cn1cc(-c2ccc3ncc(Cc4ccc5ncccc5c4)n3n2)cn1	–	97% (inactive)
CCCNS(=O)(=O)Nc1ncnc(OCCOc2ncc(Br)cn2)c1-c1ccc(Br)cc1	–	141% (inactive)
O=C(C=CC=Cc1ccc2c(c1)OCO2)N1CCCCC1	–	105% (inactive)
CC(=O)OCC(=O)[C@@]1(O)CC[C@H]2[C@@H]3CCC4=CC(=O)CC[C@]4(C)[C@@H]3C(=O)C[C@@]21C	–	98.7% (inactive)
C[C@H](O)[C@@H]1C(=O)N2C(C(=O)O)=C(S[C@@H]3CN[C@H](CNS(N)(=O)=O)C3)[C@@H](C)[C@@H]12	–	129% (inactive)
COc1cc2c(cc1O)CCC1C2CC[C@@]2(C)C1CC[C@@H]2O (stereo not given in full)	–	153% (inactive)
CCCc1nc(C(C)(C)O)c(C(=O)O)n1Cc1ccc(-c2ccccc2-c2nn[nH]n2)cc1	–	124% (inactive)
O=C(O)CCCCC(CCSCc1ccccc1)SCc1ccccc1 (stereo not given)	18.7 µM (active)	–
C=C1C(=O)O[C@H]2[C@@H]1CCC(C)=CCC[C@@]1(C)O[C@@H]21	2.96 µM (active)	–
CCOC(=O)C1=C(C)NC(=S)NC1c1cccc(O)c1 (stereo not given)	0.833 µM (active)	–
CC(=O)NC(CS)C(=O)O (stereo not given)	–	123% (inactive)
COc1ccc([C@@H]2CNC(=O)C2)cc1OC1CCCC1	–	93.7% (inactive)
NC(=O)c1cccc(-c2cccc(OC(=O)NC3CCCCC3)c2)c1	–	114% (inactive)
C=C[C@@H]1CN2CCC1C[C@H]2[C@H](O)c1ccnc2ccc(OC)cc12 (stereo not given in full)	–	68% (inactive)
C[N+]1(C)[C@@H]2C[C@@H](OC(=O)C(O)(c3cccs3)c3cccs3)C[C@H]1[C@@H]1O[C@@H]12	–	97.7% (inactive)
CCc1nc(-c2cccc(C)c2)c(-c2ccnc(NC(=O)c3ccccc3)c2)s1	20.9 µM (active)	–
CN1[C@H]2CC(OC(=O)[C@@H](CO)c3ccccc3)C[C@H]1[C@H]1O[C@H]12 (stereo not given in full)	–	137% [at 23.2 µM] (inactive)
CCS(=O)(=O)Nc1ccc2[nH]c(O)c(C(=Nc3ccc(CN4CCCCC4)cc3)c3ccccc3)c2c1	0.469 µM (active)	–
CCCCCCCCc1ccc(CCC(N)(CO)CO)cc1	14.8 µM (active)	–
Cc1cncc2cccc(S(=O)(=O)N3CCCN(C(=O)CN)C[C@@H]3C)c12	16.6 µM (active)	–
